Reference: the supplement of paper PMC6555819

Tested on: FXR:RXRa (NR concentration 270 nM, RXRa partner concentration 90 nM)
Assay: PBM binding z-score (relative to random genomic background probes); higher = stronger binding; sequences stand for … in GC…GCGATTGACAGCGTAGAATGAAGG
Method in brief: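 Ligand-free nuclear receptor dimers were bound for 1 h to custom Agilent 4×180K protein-binding microarrays. Detection used antibodies against each partner (one per run). Binding z-scores rest on regression-normalized fluorescence, with random background probes as the reference.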

Sequence	PBM binding z-score
AGAATCAGGTTATTAAGATCAGGGAATTGCGGTC	0.5
TCGAGTAGGTTAGGGGTATTCAGAATGGCGTCGA	0.347
CCTACTGGGCCCTTCAGAGGTCATTGATCATATG	2.3
GAGACTGGGGCAAAGCAGGTTACCATAAGGTTGG	0.509
CCCACTGGGCCACGAAAGGTCATTGATTCAGTGA	3.78
CCAGACAGGTGAGAAGGTCACTCAGCCTCGATTA	2.4
ATCGAAAGCTCGTGAGGTGAGTATACAGAAAGGC	-0.207
TCTAGTTGGTCAAAGGTCACACATTCGAAATGCG	6.04
TAGCGTAGGTCAGATCGGGCCAGTATACGCTATA	2.62
TCTGGTAGATCAAAGGTTAAGAAAGCCGAAGCCT	1.8
CGTCCAAGGTCAAGGTCAGTCAAAGAGACTCGAA	7.71
TCATATAGGTAAAGGTGAAAGTCGAACGATATGA	0.768
ACAGACAGGTGAGTGAAGGCAACTCAGCTGGACG	-0.0161
AGAATGAGGTTATTAAGCTCAGGGAATTGCGGTC	1.57
CGTCCAAGGTAAGCAGGTCAGTGAAAGCGACGTG	0.187
ACTAGTTTGTCAGCTGAGGTCACACACAATTCGG	3.55
TCTTGTAGATCAGCAGGTTCAGAAAGCTGGCCAA	-0.19
ACAGACAGGTGAGTGAAGGAAACTCAGCTGGACG	-0.54
TCTTGTAGATCAAAAGAGGTTAAGAAAGTGCGCT	0.748
TTACCGAGGTGAAGGTCGTTGATCCCTCTGTAGA	2.23

Sequence	PBM binding z-score
CCGAGTAGGTTATGAGGCATTCAGGCAACGGTGA	-0.0177
CGAACTAGGTCATGCAGGACAGTGAATACATTGA	3.87
CGTCCAAGGTGAGAGAGGTCAGTGAATGCCGAGT	2.18
ACACGGAGGACAAAGGTCAGAGCTACGCCAGTGA	4.18
AGTCAAAGTTCGTCTAGGTAACGTAAGATATGCT	1.46
AAAACAGGGTCACTAGGCCAGAGTAGGTACGAAT	6.63
ACAGACAGGTGAGTGAAGGTAATTCAGCTGGACG	0.214
ATCTCTAGGTAACCAAGTTCAATGAATGCCGAAC	0.814
GGAACGAGGGCAAGTTGATAGCGGAGTTTGATGG	0.772
ACCATTAGTTGAGACGAGGGCAACCGATAGGTTG	0.428
ATATGTAGGTTATCGGTTCATTCAGTTTGCGCAT	1.28
AGAATGAGGTTAAGAACAGGGAAACAGAATACAT	2.13
TCTCGGAGGCCACGAAAGGTCAGAGCTCGACATC	3.4
TCTAGTTGGTCAAAGGTCATACACTCGAAATGCG	5.83
CTAACTAGGTCAAGGACAGTGAATCTCCGCACGC	3.07
TTGCCTAGGTCAGATCGGGCCAGTATACGCTATA	2.67
ACTACTTGGTCAGCTGAGGTCACACACAATTCGG	3.83
CGTCCAAGGTCAGCAAGTCAGTGAAAGCGACGTG	4.99
CCTTTCGGGTCACGAGGTTATAGCACGACGAGCG	6.94
CGTCAAAATTCAACTAAGGTAACGTAAAGCACGC	0.963
